# Data from the supplement of paper PMC8728848.
# Shown is part of a subset that was picked to be rich in the strongest signals.
# What was measured:
# Test in all cases: glycan array binding signal (z-score within array); higher = stronger binding
# Settings in all cases: glycan notation: IUPAC condensed, linker removed
# [1] = biological target: Fuc(a1-2)Gal(b1-3)GalNAc(b1-3)Gal(a1-4)Gal(b1-4)Glc
# How it was run: (§1)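 The Consortium for Functional Glycomics database supplied 3228 glycan arrays, of which those lacking an available protein sequence were dropped. The binding signal, a within-array Z-score, was averaged across arrays of the same protein sequence and across linkers. Negative scores can be read as non-binding.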
# [2] = biological target: Fuc(a1-2)Gal(b1-3)[Fuc(a1-4)]GlcNAc(b1-3)[Gal(b1-4)GlcNAc(b1-6)]Gal(b1-4)Glc
# How it was run: as §1
# [3] = biological target: Fuc(a1-2)Gal(b1-4)[Fuc(a1-3)]GlcNAc(b1-3)GalNAc
# How it was run: as §1
# [4] = biological target: Fuc(a1-2)[GalNAc(a1-3)]Gal(b1-4)GlcNAc(b1-2)Man(a1-3)[Fuc(a1-2)[GalNAc(a1-3)]Gal(b1-4)GlcNAc(b1-2)Man(a1-6)]Man(b1-4)GlcNAc(b1-4)GlcNAc
# How it was run: as §1
# [5] = biological target: Fuc(a1-2)[GalNAc(b1-3)]Gal
# How it was run: as §1
# [6] = biological target: Fuc(a1-3)[Gal(b1-4)]GlcNAc(b1-2)Man(a1-3)[Fuc(a1-3)[Gal(b1-4)]GlcNAc(b1-2)Man(a1-6)]Man(b1-4)GlcNAc(b1-4)GlcNAc
# How it was run: as §1
# [7] = biological target: Fuc(a1-3)[Gal(b1-4)]GlcNAc(b1-3)GalNAc
# How it was run: as §1
# [8] = biological target: Gal(a1-3)Gal(b1-3)GlcNAc(b1-2)Man(a1-3)[Gal(a1-3)Gal(b1-3)GlcNAc(b1-2)Man(a1-6)]Man(b1-4)GlcNAc(b1-4)GlcNAc
# How it was run: as §1
# [9] = biological target: Gal(a1-3)Gal(b1-3)[Fuc(a1-4)]GlcNAc(b1-2)Man(a1-3)[Gal(a1-3)Gal(b1-3)[Fuc(a1-4)]GlcNAc(b1-2)Man(a1-6)]Man(b1-4)GlcNAc(b1-4)GlcNAc
# How it was run: as §1
# Gal(a1-4)Gal(b1-4)GlcNAc = biological target: Gal(a1-4)Gal(b1-4)GlcNAc
# How it was run: as §1
# [10] = biological target: Gal(a1-4)Gal(b1-4)GlcNAc(b1-2)Man(a1-3)[Gal(a1-4)Gal(b1-4)GlcNAc(b1-2)Man(a1-6)]Man(b1-4)GlcNAc(b1-4)GlcNAc
# How it was run: as §1
# [11] = biological target: Gal(a1-4)Gal(b1-4)GlcNAc(b1-3)Gal(b1-4)Glc
# How it was run: as §1
# Gal(b1-3)Gal(b1-4)GlcNAc = biological target: Gal(b1-3)Gal(b1-4)GlcNAc
# How it was run: as §1
# [12] = biological target: Gal(b1-3)GlcNAc(b1-3)Gal(b1-3)GlcNAc
# How it was run: as §1
# [13] = biological target: Gal(b1-3)GlcNAc(b1-3)Gal(b1-4)GlcNAc
# How it was run: as §1
# [14] = biological target: Gal(b1-3)[Neu5Ac(a2-6)]GalNAc
# How it was run: as §1
# [15] = biological target: Gal(b1-4)GlcNAc(b1-2)Man(a1-3)[Man(a1-6)]Man(b1-4)GlcNAc(b1-4)GlcNAc
# How it was run: as §1
# [16] = biological target: Gal(b1-4)GlcNAc(b1-3)[Gal(b1-4)GlcNAc(b1-6)]GalNAc
# How it was run: as §1
# Gal3S(b1-4)Glc = biological target: Gal3S(b1-4)Glc
# How it was run: as §1
# [17] = biological target: GalNAc(b1-3)Gal(a1-4)Gal(b1-4)GlcNAc(b1-3)Gal(b1-4)Glc
# How it was run: as §1
# [18] = biological target: GalNAc(b1-3)Gal(a1-6)Gal(b1-4)Glc
# How it was run: as §1
# GlcA(b1-3)GlcNAc = biological target: GlcA(b1-3)GlcNAc
# How it was run: as §1
# [19] = biological target: GlcNAc(a1-4)Gal(b1-4)GlcNAc
# How it was run: as §1
# [20] = biological target: GlcNAc(a1-4)Gal(b1-4)GlcNAc(b1-3)Gal(b1-4)[Fuc(a1-3)]GlcNAc(b1-3)Gal(b1-4)[Fuc(a1-3)]GlcNAc
# How it was run: as §1
# [21] = biological target: GlcNAc(b1-2)Man(a1-3)[GlcNAc(b1-2)Man(a1-6)]Man(b1-4)GlcNAc(b1-4)GlcNAc
# How it was run: as §1
# [22] = biological target: GlcNAc(b1-2)[GlcNAc(b1-4)]Man(a1-3)[GlcNAc(b1-4)][GlcNAc(b1-2)Man(a1-6)]Man(b1-4)GlcNAc(b1-4)GlcNAc
# How it was run: as §1
# [23] = biological target: GlcNAc(b1-3)Gal(b1-3)GalNAc
# How it was run: as §1
# GlcNAc(b1-3)Gal(b1-4)Glc = biological target: GlcNAc(b1-3)Gal(b1-4)Glc
# How it was run: as §1
# GlcNAc(b1-3)GalNAc = biological target: GlcNAc(b1-3)GalNAc
# How it was run: as §1
# [24] = biological target: GlcNAc(b1-4)GlcNAc(b1-4)GlcNAc(b1-4)GlcNAc(b1-4)GlcNAc(b1-4)GlcNAc
# How it was run: as §1
# [25] = biological target: GlcNAc(b1-4)[GlcNAc(b1-6)]GalNAc
# How it was run: as §1
# [26] = biological target: Neu5Ac(a2-3)Gal(b1-3)GalNAc(b1-3)Gal(a1-4)Gal(b1-4)Glc
# How it was run: as §1
# [27] = biological target: Neu5Ac(a2-3)Gal(b1-3)GalNAc(b1-4)[Neu5Ac(a2-3)]Gal(b1-4)Glc
# How it was run: as §1
# [28] = biological target: Neu5Ac(a2-3)Gal(b1-3)GlcNAc(b1-3)Gal(b1-3)GlcNAc
# How it was run: as §1
# [29] = biological target: Neu5Ac(a2-3)Gal(b1-3)[Fuc(a1-4)]GlcNAc(b1-3)Gal(b1-3)[Fuc(a1-4)]GlcNAc
# How it was run: as §1
# [30] = biological target: Neu5Ac(a2-3)Gal(b1-4)[Fuc(a1-3)]GlcNAc(b1-3)Gal(b1-4)GlcNAc
# How it was run: as §1
# [31] = biological target: Neu5Ac(a2-6)Gal(b1-3)GlcNAc(b1-3)[Gal(b1-4)GlcNAc(b1-6)]Gal(b1-4)Glc
# How it was run: as §1
# [32] = biological target: Neu5Ac(a2-6)Gal(b1-4)GlcNAc(b1-2)Man(a1-3)[GlcNAc(b1-2)Man(a1-6)]Man(b1-4)GlcNAc(b1-4)GlcNAc
# How it was run: as §1
# [33] = biological target: Neu5Ac(a2-6)Gal(b1-4)GlcNAc(b1-3)GalNAc
# How it was run: as §1
# [34] = biological target: Neu5Ac9Ac(a2-6)Gal(b1-4)GlcNAc
# How it was run: as §1
# Neu5Gc(a2-3)Gal(b1-4)Glc = biological target: Neu5Gc(a2-3)Gal(b1-4)Glc
# How it was run: as §1
# [35] = biological target: Neu5Gc(a2-3)Gal(b1-4)GlcNAc
# How it was run: as §1
# [36] = biological target: Neu5Gc(a2-6)Gal(b1-4)GlcNAc
# How it was run: as §1
# Neu5Gc(a2-6)GalNAc = biological target: Neu5Gc(a2-6)GalNAc
# How it was run: as §1
binder,measurement,setting,value
"CwpV (Clostridium difficile), B6EFG6 (protein) MKIPKKIAAMLTVTMIAGSSTAGIASAQTVATNLTGQERYETAVKISQDGWKNADEVVIVNDSSIADALSATPFAKAKNAPILLTSKDKLNDKTKAEIQRLKAKKVYLIGGTSVLSTNIEKEIKDLKISFERISGAERYQTSLELAKKLDAISDVKKIAVVNGEKGLADAVSVGAPAAQNNMPVILADSKNGTAVADKFIKDAGITQSYVVGGESSISEAVKNKLPNSTRLGGTDRNDTNAKVIKEFYKKTDLKNAYVTKDGMNKQDQLIDALAVGVLGAKNQSPVVLVGKNLSASQKSLVNSKSFDKITKVGGNGNETAFNEMKSLQEVKTVEAKTISELKSAIDKATANDVINFKPTSEVKEAFTIQTDKAVTVNLNGTYTKTVTINMPNGDVNNYAKVDDVVIDDVKDGTFVNYGKITNLKVNDKNGAKIENNSKGEIGSLTVASGASQVKVTNGGKITTVTNNSKGTTIDNKGTISSVKGDNSPTISGNSPSSNSSGGSSSSGGSSGGSSGGSSSSKVGQIKFSATDKQIKMASGDKTVDPSDNTYILKLTNGTVKDGDVKANVKVAGLPSGLDYTAVGNRSANTITITVSGTTSQSIQNDLNNVSVLVKAGAVSGTGATDSIANTTFEIKKYVAAPAVGQLTFDATDKQIKMASGDKTVDPSDDTYVLTLTKGTAKDGDIKANVEVTGLPSGLDYTAEGDSSANTITIPVSGTASPAVQTDLDNVSVLVKAGAVSETTATDSAANATFEVKKYVAPAVGQLTFDATDKQIKMASGDKTVDPSDDTYVLTLTKGTAKDGDIKANVEVTGLPSGLDYTAEGDSSANTITITVSGTASQAVQTDLDNVSVLVKAGAVSETTATDSAANATFEVKKYVAPAIGQLTFDATDKQIKMASGDKTVDPSDDTYVLTLTKGTAKDGDIKANVEVTGLPSGLDYTAEGDSSANTITITVSGTASQAVQTDLDNVSVLVKAGAVSETTATDSAANATFEVKKHASDPISTIGKISSGLSSLFNILK",glycan array binding signal (z-score),[1],2.48
same,glycan array binding signal (z-score),[2],0.041
same,glycan array binding signal (z-score),[3],0.596
same,glycan array binding signal (z-score),[4],-0.032
same,glycan array binding signal (z-score),[5],-0.249
same,glycan array binding signal (z-score),[6],-0.175
same,glycan array binding signal (z-score),[7],0.07
same,glycan array binding signal (z-score),[8],0.365
same,glycan array binding signal (z-score),[9],0.538
same,glycan array binding signal (z-score),Gal(a1-4)Gal(b1-4)GlcNAc,2.24
same,glycan array binding signal (z-score),[10],9.72
same,glycan array binding signal (z-score),[11],2.79
same,glycan array binding signal (z-score),Gal(b1-3)Gal(b1-4)GlcNAc,-0.025
same,glycan array binding signal (z-score),[12],-0.249
same,glycan array binding signal (z-score),[13],0.622
same,glycan array binding signal (z-score),[14],-0.248
same,glycan array binding signal (z-score),[15],-0.26
same,glycan array binding signal (z-score),[16],-0.34
same,glycan array binding signal (z-score),Gal3S(b1-4)Glc,-0.29
same,glycan array binding signal (z-score),[17],6.4
same,glycan array binding signal (z-score),[18],2.68
same,glycan array binding signal (z-score),GlcA(b1-3)GlcNAc,8.78
same,glycan array binding signal (z-score),[19],-0.192
same,glycan array binding signal (z-score),[20],0.469
same,glycan array binding signal (z-score),[21],-0.124
same,glycan array binding signal (z-score),[22],-0.317
same,glycan array binding signal (z-score),[23],-0.217
same,glycan array binding signal (z-score),GlcNAc(b1-3)Gal(b1-4)Glc,-0.297
same,glycan array binding signal (z-score),GlcNAc(b1-3)GalNAc,-0.322
same,glycan array binding signal (z-score),[24],1.05
same,glycan array binding signal (z-score),[25],-0.284
same,glycan array binding signal (z-score),[26],11.2
same,glycan array binding signal (z-score),[27],-0.101
same,glycan array binding signal (z-score),[28],-0.328
same,glycan array binding signal (z-score),[29],0.484
same,glycan array binding signal (z-score),[30],0.368
same,glycan array binding signal (z-score),[31],-0.21
same,glycan array binding signal (z-score),[32],-0.249
same,glycan array binding signal (z-score),[33],0.056
same,glycan array binding signal (z-score),[34],-0.322
same,glycan array binding signal (z-score),Neu5Gc(a2-3)Gal(b1-4)Glc,-0.229
same,glycan array binding signal (z-score),[35],-0.046
same,glycan array binding signal (z-score),[36],-0.292
same,glycan array binding signal (z-score),Neu5Gc(a2-6)GalNAc,-0.29
